# Shown are actives, neighbours in structure and some others; about 3.5% of the full set was active somewhere.
# Bead autofluor: counter-screen for toxin protease inhibitors: compound fluorescence | compound autofluorescence counterscreen, microsphere flow cytometry; active compounds read high | fluorescence intensity (concentration not given with the values) | actives 3.1% (n = 360,000) | AID 624483; in the data active = fluorescence intensity above about 16000; inconclusive = no clear call, values can overlap the other calls
# BoNT A protease: blocks Botulinum neurotoxin A light chain protease. multiplex microsphere protease substrate cleavage, flow cytometry. inhibition, % at 10 µM. actives 0.17% (n = 360,000). AID 588499; note: plate controls were buffer without enzyme for full effect and enzyme alone for no effect
# 3CLpro inhibitor: SARS-CoV 3CLpro protease inhibition | P0C6X7 | recombinant SARS-CoV 3CLpro, quenched FRET peptide cleavage | inhibition, % at 6 µM | actives 0.14% (n = 290,000) | AID 1706; in the data active = inhibition above about 12%
# Anthrax LF prot: inhibitors of Bacillus anthracis lethal factor protease; P15917; multiplex microsphere protease cleavage assay, LF; inhibition, % at 10 µM; actives 0.12% (n = 360,000); AID 588501; note: plate controls were buffer without enzyme for full effect and enzyme alone for no effect
# Target sequence (P15917 whole entry, looked up): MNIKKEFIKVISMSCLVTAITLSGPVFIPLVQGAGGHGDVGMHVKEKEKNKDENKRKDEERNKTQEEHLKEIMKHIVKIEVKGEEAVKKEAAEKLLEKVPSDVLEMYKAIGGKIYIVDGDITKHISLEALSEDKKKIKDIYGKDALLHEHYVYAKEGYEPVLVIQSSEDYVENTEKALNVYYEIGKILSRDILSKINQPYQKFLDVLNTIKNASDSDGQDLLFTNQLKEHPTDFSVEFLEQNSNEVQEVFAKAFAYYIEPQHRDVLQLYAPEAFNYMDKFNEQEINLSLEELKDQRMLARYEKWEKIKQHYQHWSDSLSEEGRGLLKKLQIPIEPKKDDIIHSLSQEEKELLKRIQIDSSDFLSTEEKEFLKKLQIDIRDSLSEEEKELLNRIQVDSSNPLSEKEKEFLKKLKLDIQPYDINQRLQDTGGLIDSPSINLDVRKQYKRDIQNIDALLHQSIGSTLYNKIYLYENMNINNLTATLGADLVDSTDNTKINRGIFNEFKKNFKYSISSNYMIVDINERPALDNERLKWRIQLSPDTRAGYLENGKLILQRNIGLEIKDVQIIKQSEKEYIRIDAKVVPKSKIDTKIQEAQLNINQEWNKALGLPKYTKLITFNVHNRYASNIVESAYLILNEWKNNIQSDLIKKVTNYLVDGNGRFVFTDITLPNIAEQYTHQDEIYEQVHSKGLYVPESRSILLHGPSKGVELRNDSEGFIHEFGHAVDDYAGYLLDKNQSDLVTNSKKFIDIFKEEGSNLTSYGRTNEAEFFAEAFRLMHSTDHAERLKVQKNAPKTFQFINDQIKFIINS
# BoNT-F LC inh: BoNT F light chain protease inhibition | Multiplex microsphere protease cleavage assay, flow cytometry | inhibition, % at 10 µM | actives 0.22% (n = 360,000) | AID 588497; in the data active = inhibition above about 35%, passing the limit was not always enough; inconclusive = no clear call, values can overlap the other calls; note: plate controls were buffer without enzyme for full effect and enzyme alone for no effect
# Active calls of the source: *; ? = inconclusive; · = no result shown. Cut-off read from the data, not from the text of the source, unless noted: active = inhibition above about 30%; inconclusive = no clear call, values can overlap the other calls; inactive = below that.
SMILES,Bead autofluor,BoNT A protease,3CLpro inhibitor,Anthrax LF prot,BoNT-F LC inh
O=C(c1ccco1)N(Cc1cc2ccccc2[nH]c1=O)C1CCCCC1,2869,0.0,1.7,0.3,-7.8
O=C1NC2(CCCC2)N=C1c1ccc(Cl)cc1,23960*,-2.1,2.4,0.1,-2.4
CC(NC(=O)c1ccc(Cl)s1)C1CCCO1 (configuration not stated),24646*,-2.4,2.7,0.9,-4.4
O=C(CC1SCCNC1=O)Nc1ccc(F)c(Cl)c1 (configuration not stated),3510,0.7,3.0,-2.2,0.9
CC(NC(=O)c1ccccc1Br)c1nnc(SCc2ccc([N+](=O)[O-])cc2)n1C (configuration not stated),19315*,2.5,-0.5,0.6,4.7
O=C(CN1CCCCCC1)Nc1ccccc1F,4604,0.0,1.6,0.7,-5.4
Cc1cc(N2CCN(c3ccccc3)CC2)n2ncnc2n1,4239,-0.4,4.5,-0.2,2.4
CCCC(C)c1nnc(NC(=O)c2cc(C(=O)OC)cc([N+](=O)[O-])c2)s1 (configuration not stated),16199*,?,1.6,0.5,-2.3
O=[N+]([O-])c1ccc2c(c1)N([O-])C1(CCCCC1)[N+]2=O,·,·,-0.3,·,·
COC(=O)[C@H](CC(C)C)NC(=O)NC1CCCCC1C (some centres not stated),17745*,4.3,-1.4,-17.1,6.4
CC(C)n1c(=O)c2c(O)cc(=O)oc2c2ccccc21,21712*,?,6.3,-0.7,3.7
NNC(=O)c1nc(-c2ccccc2)n2c1CCCCC2,20671*,?,0.1,0.9,-1.1
O=C(/C=C/c1ccc(-c2ccccc2[N+](=O)[O-])o1)c1ccc(Br)cc1,21485*,?,5.0,22.3,7.0
O=C(OCc1nnc(-c2ccccc2)o1)c1cc(Cl)ccc1[N+](=O)[O-],3427,-0.7,1.0,-4.8,1.1
COc1ccc(N(CC(=O)N/N=C/c2cc(OC)ccc2OC)S(=O)(=O)c2ccccc2)cc1,3737,-2.4,8.6,1.1,22.3
COc1cc(/C=C2\C(=N)N3N=CSC3=NC2=O)ccc1OS(=O)(=O)c1ccccc1[N+](=O)[O-],4950,-2.1,-1.5,4.0,12.4
Cc1cc(C)c2[nH]c(=O)c(C(c3nnnn3CC3CCCO3)N3CCC(C)CC3)cc2c1 (configuration not stated),26168*,?,3.0,-1.2,-3.3
CC(C)(C)NC(=O)NC(=O)COC(=O)CCCc1c[nH]c2ccccc12,24864*,-2.8,3.4,-3.4,-9.1
CS(=O)(=O)N(CC(=O)NCCc1ccccc1)C1CCCCC1,18975*,4.8,3.5,0.3,6.8
O=C(NCc1ccccn1)c1ccc(Cl)s1,6009,-0.5,5.2,0.2,2.1
COc1ccc(CCNC(=O)c2c(C)noc2C)cc1,12285,0.3,-3.2,-0.5,1.0
COc1ccc(CCNC(=O)c2ccc(NS(=O)(=O)c3ccc4[nH]c(=O)[nH]c4c3)cc2)cc1OC,4066,1.6,0.1,2.1,-0.1
O=C(NC1(C(F)(F)F)N=C2SCCN2C1=O)c1ccccc1 (configuration not stated),24460*,-1.5,5.1,-4.5,-2.8
CN1CCc2c(sc3c2C(=O)NC(c2ccco2)N3)C1 (configuration not stated),18769*,5.8,-1.8,-2.4,-7.2
Cc1sc2ncnc(SCC(=O)c3cccs3)c2c1C,16770*,-1.5,5.5,-2.2,-5.2
SMILES,Bead autofluor,BoNT A protease,3CLpro inhibitor,Anthrax LF prot,BoNT-F LC inh
O=C(CSc1nnc2c(Cl)cc(Cl)cn12)N1CCN(S(=O)(=O)c2ccccc2)CC1,4222,0.0,1.2,1.7,-19.5
O=C(Cc1ccccc1)c1c[nH]c(C(=O)NCCCn2ccnc2)c1,·,·,-4.6,·,·
Cc1ccc2cccc(OC(=O)N3CCCC3)c2n1,22325*,-8.9,2.5,1.7,-9.5
O=c1c(O)c(-c2ccc(O)cc2O)oc2cc(O)cc(O)c12,·,·,-2.6,·,·
Cc1c(N2CCCC2)cc2c(c1NC(=O)c1ccccc1Cl)C(C)(C)CC2(C)C,5274,2.7,1.4,0.1,2.9
COC(=O)CNC(=O)/C=C/c1ccc(OC)cc1,19785*,0.3,6.3,-5.9,-1.3
O=C(NCCCCCCNC(=O)C1CCCC1)C1CCCC1,21472*,?,-0.9,-3.0,0.0
CC1(C)Cc2c(C#N)c(NCCc3ccccc3)nc(-c3ccco3)c2CO1,2286,-0.3,0.0,-5.3,-26.4
COc1ccccc1C1CC(c2ccc(NS(C)(=O)=O)cc2)=NN1S(=O)(=O)c1ccccc1 (configuration not stated),5606,0.7,1.8,-2.5,3.2
COc1ccc(NC(=S)Nc2cccc(C(C)=O)c2)cc1OC,4331,3.7,-3.8,-1.1,35.7*
COc1ccc(/C(N)=N/OC(=O)CN(C)S(=O)(=O)c2ccccc2)cc1,3282,0.0,-0.1,-12.8,1.7
Cc1ccc(C(=O)N2CC=C(c3ccccc3)CC2)s1,?,-2.1,·,0.7,-4.4
COc1cccc(-c2ccc3c(c2)C2CC3CCN2C(=O)c2ccc(-c3ccccc3)cc2)c1 (configuration not stated),3630,-0.6,·,-13.4,-3.5
O=C(Nc1ccc(F)cc1F)c1cc(-c2ccco2)on1,23169*,?,0.6,-1.4,0.3
CCN(CC)C(=O)CSc1nc(N)c(C#N)c(-c2cccs2)c1C#N,21936*,?,5.4,-1.8,-0.7
COCCN(C(=O)c1ccc(COc2ccccc2)o1)c1c(N)n(CC(C)C)c(=O)[nH]c1=O,3877,-0.1,·,-5.2,-13.2
NC(=O)c1ccc(NC(=O)COC(=O)CCCc2c[nH]c3ccccc23)cc1,3449,-1.0,-4.5,0.2,-2.1
Cc1onc(-c2ccccc2)c1-c1n[nH]c(=S)n1-c1ccccc1Cl,22416*,-1.1,3.6,-2.0,-2.1
CCC(C)Sc1nc2c(c(=O)[nH]c(=O)n2C)n1CC(O)COc1ccccc1C (configuration not stated),4190,3.1,-1.5,8.2,24.5
Cc1cccc2cc(C(c3nnnn3Cc3ccccc3)N3CCN(C)CC3)c(=O)[nH]c12 (configuration not stated),19831*,1.0,-0.4,-0.1,1.1
O=C(Nc1ccc2c(c1)OCCO2)c1ccccc1,2859,-1.1,-5.2,-5.8,-12.8
Clc1ccc(-c2ccc(-c3nn4c(-c5ccco5)nnc4s3)o2)cc1,7729,3.3,1.0,1.1,6.1
Cc1cc(=O)n2c(sc3ccccc32)c1C#N,3679,-0.3,-0.4,-10.0,-6.9
CN1CCc2c(sc3c2C(=O)NC(c2cn(Cc4ccccc4)c4ccccc24)N3)C1 (configuration not stated),20205*,10.6,-3.0,16.4,-10.9

# Compound activity: PubChem BioAssay, several laboratories
